{"source": "the supplement of paper PMC7156485", "note": "Where “and” joins values, the source holds several entries; their conditions need not be identical. Equal values may be shown once.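 Also: TDF denotes transformed human dermal fibroblasts of mesenchymal origin.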", "data": [{"test_system": "TDF", "assay": "cell number relative to DMSO (% of DMSO); higher = more cells (less growth inhibition / toxicity)", "conditions": "concentration: 10 µM; 24 h", "procedure,_shortened": "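Using 384-well plates with 800 cells per well in RPMI plus 10% FBS, HCC1569 and TDF cells were exposed to compounds at 10 µM, in triplicate, for 24 h at 37 °C. Imaging of six fields per well at ×10 followed H1.0 and DAPI staining. The reported quantity, H1.0 nuclear intensity or cell number, is a median of replicates given as percent of the plate control, and HCC1569 values were smoothed for positional effects.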", "values": [{"smiles": "Cc1nc(-c2ccc(-c3ccc(C(=O)N4CCc5cc6c(cc54)C4(CCN(C)CC4)CO6)cc3)c(C)c2)no1.Cl", "cell number": 94.7}, {"smiles": "CC1OC(=O)C(C(C)C)NC(=O)C(C(C)C)OC(=O)C(C(C)C)NC(=O)C(C)OC(=O)C(C(C)C)NC(=O)C(C(C)C)OC(=O)C(C(C)C)NC(=O)C(C)OC(=O)C(C(C)C)NC(=O)C(C(C)C)OC(=O)C(C(C)C)NC1=O", "note": "(stereo not given) [Valinomycin]", "cell number": 56.8}, {"smiles": "COc1ccc(C(=O)OC2CC3CCC(C2)N3C)cc1OC", "note": "(stereo not given) [Convolvamine]", "cell number": 96.1}, {"smiles": "C1CCc2nnnn2CC1", "note": "[Pentylenetetrazole]", "cell number": 113}, {"smiles": "CC(=CC=CC(C)C(=O)O)C1CNC(C(=O)O)C1CC(=O)O", "note": "(stereo not given) [Domoic acid]", "cell number": 109}, {"smiles": "CNCC(O)c1ccc(O)cc1", "note": "(racemic)", "cell number": 111}, {"smiles": "CP(=O)(O)CCCN.Cl", "cell number": 98.3}, {"smiles": "CCCCCC=CC=CC(CCCCCCCC(=O)O)OO", "note": "(stereo not given)", "cell number": 94}, {"smiles": "COC(C)C(O)(C(=O)OCC1=CCN2CCC(O)C12)C(C)C", "note": "(stereo not given) [Heliotrine]", "cell number": 105}, {"smiles": "COCC1OC(=O)c2coc3c2C1(C)C1=C(C3=O)C2CCC(=O)C2(C)CC1OC(C)=O", "note": "(stereo not given) [Wortmannin from Penicillium funiculosum]", "cell number": 100}, {"smiles": "CCCN1CCCC2Cc3nc(N)ncc3CC21.Cl.Cl", "note": "(stereo not given) [Quinelorane dihydrochloride]", "cell number": 113}, {"smiles": "Br.CCCN(CCC)C1CCc2ccc(O)cc2C1", "note": "(stereo not drawn) [R-(+)-7-Hydroxy-DPAT hydrobromide]", "cell number": 110}, {"smiles": "CCCN1CCCC2Cc3[nH]ncc3CC21", "note": "(racemic)", "cell number": 96.7}, {"smiles": "COc1cc(=O)oc(C=CC=CC=CC(C)=CC2(C)OC(C)C(C)(O)C2O)c1C", "note": "(stereo not given) [Citreoviridin]", "cell number": 38.6}, {"smiles": "COC1CC(CC2CCC(C)C(C(C)C(=O)[O-])O2)OC2(OC(C)(C3CCC(C)(C4OC(C5OC(O)(CO)C(C)CC5C)CC4C)O3)CC2C)C1C.[Na+]", "note": "(stereo not given) [Nigericin]", "cell number": 68.8}, {"smiles": "CC1CCC2N(C1)CC1C3CC4C(CC(=O)C5CC(O)CCC54C)C3CCC1C2(C)O", "note": "(stereo not given) [Imperialine]", "cell number": 88.5}, {"smiles": "CCCN(CCC)C(=O)Cc1c(-c2ccc(Cl)cc2)nc2c(Cl)cc(Cl)cn12", "cell number": 105}, {"smiles": "CC(O)=C(C#N)C(=O)Nc1cc(Br)ccc1Br", "cell number": "99.5 and 103"}, {"smiles": "COc1ccc2c(c1O)-c1cccc3c1C(C2)N(C)CC3.Cl", "note": "(stereo not drawn) [R(-)-Apocodeine hydrochloride]", "cell number": 89.9}, {"smiles": "NC(=O)c1cc(N2CC2)c([N+](=O)[O-])cc1[N+](=O)[O-]", "cell number": 94}, {"smiles": "CCCCCCC(C)(C)c1ccc(C2CC(O)CCC2CCCO)c(O)c1", "note": "(stereo not given)", "cell number": 109}, {"smiles": "C=C1C(C)C2C(Cc3ccccc3)NC(=O)C23C(OC(C)=O)C=CC(C)(O)C(=O)C(C)CC=CC3C1O", "note": "(stereo not given) [Cytochalasin D]", "cell number": 45.1}, {"smiles": "Br.COC1CC=C2CCN3CCC4=C(CC(=O)OC4)C23C1", "note": "(stereo not drawn) [Dihydro-beta-erythroidine hydrobromide]", "cell number": 98.2}, {"smiles": "COc1cc2c(cc1O)CC1c3c(cc(O)c(OC)c3-2)CCN1C", "note": "(stereo not given) [Boldine]", "cell number": 103}, {"smiles": "COc1ccc2c(c[n+](C)c3c4cc5c(cc4ccc23)OCO5)c1OC.[Cl-]", "note": "[Chelerythrine Chloride]", "cell number": 98.2}, {"smiles": "CC(Cc1ccc(OCC(=O)[O-])cc1)NCC(O)c1cccc(Cl)c1.[Na+]", "note": "(stereo not given)", "cell number": 110}, {"smiles": "C[Se]CC(N)C(=O)O.Cl", "note": "(stereo not given) [Se-(methyl)selenocysteine hydrochloride]", "cell number": 90.3}, {"smiles": "CN1CCc2cccc(Cl)c2CC1.Cl", "cell number": 98.7}, {"smiles": "CN1CC(C(=O)NC2(C)OC3(O)C4CCCN4C(=O)C(Cc4ccccc4)N3C2=O)CC2c3cccc4[nH]cc(c34)CC21.CS(=O)(=O)O", "note": "(stereo not given) [Dihydroergotamine mesylate]", "cell number": 102}, {"smiles": "CC[N+](CC)(CC)CC.[Cl-]", "note": "[Tetraethylammonium chloride]", "cell number": 108}, {"smiles": "O=C([O-])Cc1ccccc1.[Na+]", "note": "[Sodium Phenylacetate]", "cell number": 103}, {"smiles": "CC(C)N(CCC(C(N)=O)(c1ccccc1)c1ccccn1)C(C)C.O=P(O)(O)O", "note": "(stereo not given) [Disopyramide phosphate]", "cell number": 105}, {"smiles": "CC1(C)CCCC(C)(C)N1[O]", "cell number": 96.8}, {"smiles": "C[N+](C)(C)CC(=O)O.[Cl-]", "note": "[Betaine hydrochloride]", "cell number": 113}, {"smiles": "COC1C(O)C(C)OC(OC2C(Oc3cccc4c(O)c5c(=O)oc6ccc(C)c7c(=O)oc(c34)c5c67)OC(C)C(O)C2O)C1O", "note": "(stereo not given) [Chartreusin]", "cell number": 99.3}]}]}
